Results published in PubChem BioAssay (EPA / NIEHS).
Results filed as inconclusive are left out. Active and inactive are the calls of the source. The calls were made as follows: active = hit-call score of the fitted dose curve at least 0.9, where 1 is the maximum; inconclusive = response in the unintended direction; inactive = score below 0.9.

Read-out: Cytochrome P450 3A4 (Homo sapiens) (UniProt P08684)
Assay: CLD_CYP3A4_48hr: CellzDirect (CLD) Gene Expression Assay for xenobiotic metabolism (CYP3A4) at 48 hours (AID 2283698)
Experimental: CLD_48hr is a cell-based, multiplexed-readout assay that uses hepatocyte, a human liver primary cell, with measurements taken at 48 hours after chemical dosing in a 96-well plate.CLD_CYP3A4_48hr is one of 16 assay component(s) measured or calculated from the CLD_48hr assay. It is designed to make measurements of mRNA induction, a form of inducible reporter, as detected with chemiluminescence signals by Quantitative Nuclease Protection Assay (qNPA) technology.Data from the assay component CLD_CYP3A4_48hr was analyzed at the endpoint, CLD_CYP3A4_48hr, in the positive analysis fitting direction relative to DMSO as the negative control and baseline of activity. Using a type of inducible reporter, gain-of-signal activity can be used to understand changes in the reporter gene as they relate to the gene CYP3A4. Furthermore, this assay endpoint can be referred to as a primary readout. To generalize the intended target to other relatable targets, this assay endpoint is annotated to the cyp intended target family, where subfamily is xenobiotic metabolism.
Human hepatocyte cultures were treated daily for two consecutive days with fresh dosing solutions containing appropriate concentrations of the 320 ToxCast chemicals (chemical identities were blinded to CellzDirect and other ToxCast collaborators), vehicle control (0.2% DMSO), and positive control inducers as summarized in Table 1. Due to the large number of treatment groups and chemicals examined, the ToxCast chemicals were divided into two groups (spanning two independent cultures of hepatocytes from separate donor preparations (Hu778: ToxCast plates 1 and 2; Hu776: ToxCast plates 3 and 4). Each preparation of human hepatocyte cultures was treated with respective vehicle control, medium only control, set of six positive controls/reference chemicals for the five hepatic receptor pathways, and a subset of eight of the ToxCast chemicals (indoxacarb, pyrithiobac-sodium, norflurazon, cyhalofop-butyl, methomyl, thiram, acetochlor, and propiconazole). These replicate data, coupled with internal replicates designed within the blinded ToxCast chemical library, provided additional data to evaluate interindividual differences between hepatocyte preparations and their potential impact on chemical profiles.Cell morphology and integrity were evaluated using phase-contrast microscopy as an indicator of hepatocyte cell health (Tyson & Green, 1987). Cultures for each treatment group (i.e., media, vehicle [0.2% DMSO], positive control inducers [multiple concentrations], and the ToxCast chemicals [multiple concentrations]) were observed and cell morphology was assessed relative to vehicle control cultures at each harvest time point (0, 6, 24, or 48 h). […] Images were evaluated at the conclusion of the study to assess changes in cell integrity and account for the effects of chemical exposure on uncharacteristic changes in concentration-dependent gene expression profiles. The results from these determinations of apparent cytotoxicity were annotated (yes/no) alongside the corresponding qNPA data for reference.At the conclusion of each treatment period, hepatocyte cultures (96-well) were washed with 1 volume of HBSS, lysed by addition of 25 ul ArrayPlate lysis buffer (HTG, Tucson, AZ), and 70 ul/well of Denaturation Oil, denatured by incubation at 95C for 10 min, and frozen at approximately -70C until analysis by nuclease protection assay (qNPA) (Roberts et al., 2007). For qNPA analysis, cell lysates were thawed at 50C for approximately 30 min, qNPA probes were added, and samples were incubated at 95C for 10 min to begin the detection process by denaturing the target RNA, dissociating the duplexes and secondary structure hybridization. At the conclusion of the hybridization period, S1 nuclease reagent was added to each sample to digest all nonprotected nucleotides at 50C for 60-90 min. […]

Cytochrome P450 3A4 (Homo sapiens), sequence (P08684 whole entry, looked up): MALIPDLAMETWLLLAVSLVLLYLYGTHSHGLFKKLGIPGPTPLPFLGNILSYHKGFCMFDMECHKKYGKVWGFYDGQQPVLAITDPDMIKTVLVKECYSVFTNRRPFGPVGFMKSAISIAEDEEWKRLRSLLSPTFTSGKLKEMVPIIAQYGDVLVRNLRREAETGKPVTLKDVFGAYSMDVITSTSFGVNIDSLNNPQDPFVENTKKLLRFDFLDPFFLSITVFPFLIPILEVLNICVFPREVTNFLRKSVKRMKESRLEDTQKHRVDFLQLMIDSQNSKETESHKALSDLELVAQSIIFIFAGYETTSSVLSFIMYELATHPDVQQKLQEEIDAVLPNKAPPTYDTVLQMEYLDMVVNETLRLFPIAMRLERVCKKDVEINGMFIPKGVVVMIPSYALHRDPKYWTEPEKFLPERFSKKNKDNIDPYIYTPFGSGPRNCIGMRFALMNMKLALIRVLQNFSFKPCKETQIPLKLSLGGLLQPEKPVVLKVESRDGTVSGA

SMILES | AC50 | outcome
CCN(Cc1c(F)cccc1Cl)c1c([N+](=O)[O-])cc(C(F)(F)F)cc1[N+](=O)[O-] | 1.9 µM (active) | –
CCC(C)OC(=O)N1CCCCC1CCO (stereo not given) | – | inactive
CCCCOC(=O)[C@@H](C)Oc1ccc(Oc2ccc(C(F)(F)F)cn2)cc1 | – | inactive
COCCO | – | inactive
COC(=O)c1cccc(C)c1S(=O)(=O)NC(=O)Nc1nc(OCC(F)(F)F)nc(N(C)C)n1 | 20 µM (active) | –
CC1(C)C(C=C(Cl)Cl)C1C(=O)OCc1cccc(Oc2ccccc2)c1 (stereo not given) | – | inactive
CN(C)C(=O)Nc1ccc(Cl)c(Cl)c1 | – | inactive
CCCN(CCC)c1c([N+](=O)[O-])cc(C(F)(F)F)c(N)c1[N+](=O)[O-] | 7.62 µM (active) | –
S=C([S-])NCCNC(=S)[S-].[Mn+2] | – | inactive
c1ccc(Nc2ccccc2)cc1 | – | inactive
OB(O)O | – | inactive
O=C(O)C1(C(=O)Nc2ccc(Cl)cc2Cl)CC1 | – | inactive
COC(=O)CSc1cc(N=c2sc(=O)n3n2CCCC3)c(F)cc1Cl | 4.08 µM (active) | –
C#CCOC(=O)[C@@H](C)Oc1ccc(Oc2ncc(Cl)cc2F)cc1 | – | inactive
CCOC(=O)C(C)Oc1ccc(Oc2cnc3cc(Cl)ccc3n2)cc1 (stereo not given) | – | inactive
COC(=O)c1c(Cl)nn(C)c1S(=O)(=O)NC(=O)Nc1nc(OC)cc(OC)n1 | 6.72 µM (active) | –
CSC(=O)c1cccc2nnsc12 | – | inactive
COc1c(Cl)ccc(Cl)c1C(=O)O | – | inactive
CCSC(=O)N(CC(C)C)CC(C)C | – | inactive
CCCCOC(=O)C(C)Oc1ccc(Oc2ccc(C(F)(F)F)cn2)cc1 (stereo not given) | – | inactive
CCCN(CCC)C(=O)SCC | – | inactive
CCNc1nc(N)nc(Cl)n1 | – | inactive
Oc1ccc(C(c2ccc(O)cc2)C(Cl)(Cl)Cl)cc1 | – | inactive
CCOC(=O)[C@H](C)Oc1ccc(Oc2nc3ccc(Cl)cc3o2)cc1 | – | inactive
CCOC(=O)NCCOc1ccc(Oc2ccccc2)cc1 | – | inactive
Cc1nn(C)c(Oc2ccccc2)c1C=NOCc1ccc(C(=O)OC(C)(C)C)cc1 | – | inactive
CC(C)(C)[C@@H](O)[C@@H](Cc1ccc(Cl)cc1)n1cncn1 | 2.15 µM (active) | –
CCOC(=O)COc1cc(-n2ncc(C(F)(F)F)c(C)c2=O)c(F)cc1Cl | 5.32 µM (active) | –
CCCCCOC(=O)COc1cc(N2C(=O)C3=C(CCCC3)C2=O)c(F)cc1Cl | – | inactive
CCCCC(CC)CN1C(=O)C2C3C=CC(C3)C2C1=O (stereo not given) | 20 µM (active) | –
